The values that follow come from PubChem BioAssay.

Experiment [1] addresses Cell division control protein 42 homolog (Homo sapiens) (UniProt P60953). Put plainly: activated mutant Cdc42 GTP-binding inhibitors, dose response, biochemical, multiplex bead flow cytometry, Bodipy-FL-GTP (AID 1333).
The target is the same in experiment [2]. Put plainly: wildtype Cdc42 GTP-binding inhibitors, dose response, biochemical, multiplex bead flow cytometry, Bodipy-FL-GTP (AID 1334;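 active = fitted half-maximal concentration within the tested range, moderate curve steepness, significant signal drop, and little compound fluorescence or bead-linkage interference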). To be noted: bead-based flow cytometry, Bodipy-FL-GTP binding to GST-Cdc42; at 100 µM (top of the series) unless noted. On the technique in general: In flow cytometry, cells or beads pass a laser one at a time.
Experiment [3] deals with GTPase HRas (Homo sapiens) (UniProt P01112). Put plainly: inhibitors of GTP binding to wildtype Ras, dose response, biochemical, multiplex bead flow cytometry (AID 1335;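 active = fitted half-maximal concentration within 10 nM to 100 µM, steepness 0.5 to 2, significant signal drop, low assay interference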). To be noted: bead-based flow cytometry, Bodipy-GTP binding to GST-Ras; at 100 µM (top of the series) unless noted.
In experiment [4] the test system is Ras-related protein Rab-7a (dog), GTP binding. Put plainly: Rab7 GTP binding inhibitors, potency, dose response, biochemical, wildtype, multiplex bead flow cytometry (AID 1336; call rule not given here).
Experiment [5] deals with Ras-related C3 botulinum toxin substrate 1 (Homo sapiens) (UniProt P63000). Put plainly: wildtype Rac1 GTP binding inhibitors, dose response, biochemical, multiplex bead flow cytometry (AID 1340;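 active = dose curve with midpoint inside tested range, moderate steepness, plateau gap beyond fit error, low compound glow and bead-link interference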). To be noted: GST-Rac1 beads, Bodipy-FL-GTP binding; at 100 µM (top of the series) unless noted.
Experiment [6] addresses GTPase HRas (Homo sapiens) (UniProt P01112). Put plainly: activated Ras mutant GTP binding inhibitors, dose response, biochemical, multiplex bead flow cytometry (AID 1341;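 active = dose-response curve with midpoint inside the tested range, moderate steepness, significant amplitude and little compound fluorescence or bead-attachment interference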;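 note: GST-tagged constitutively activated Ras mutant immobilized on beads and multiplexed with other GTPases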).

Each structure is given as a SMILES string. For part of these data: Results with a measured potency or affinity are listed apart. Activity calls are given as the source filed them.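 Rule for the calls, unless noted: active = fitted half-maximal concentration within the tested dose range, moderate curve steepness, a statistically real signal drop, and little compound fluorescence or tag-binding interference; inactive = the rest.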

Chain of GTPase HRas (Homo sapiens) (P01112 whole entry, looked up): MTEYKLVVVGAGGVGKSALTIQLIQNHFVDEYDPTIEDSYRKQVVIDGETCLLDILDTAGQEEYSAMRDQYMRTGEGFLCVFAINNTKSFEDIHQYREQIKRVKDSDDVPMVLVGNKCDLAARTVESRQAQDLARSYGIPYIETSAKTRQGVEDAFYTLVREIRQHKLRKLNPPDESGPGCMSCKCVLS
Chain of Cell division control protein 42 homolog (Homo sapiens) (P60953 whole entry, looked up): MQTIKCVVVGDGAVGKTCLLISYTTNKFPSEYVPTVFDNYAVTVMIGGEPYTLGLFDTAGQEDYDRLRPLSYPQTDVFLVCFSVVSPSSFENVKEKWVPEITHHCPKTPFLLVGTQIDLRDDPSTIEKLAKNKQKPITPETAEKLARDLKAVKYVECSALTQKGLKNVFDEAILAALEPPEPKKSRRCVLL

`Cc1c(C=O)c2ccccn2c1C(=O)c1cccc([N+](=O)[O-])c1`: the call in experiment [1], in experiment [4] and in experiment [6] was inactive. For the same compound, in experiment [2], the fluorescence, percent of control (lower = inhibition) is 31.4%. This compound showed a GTP binding, percent of control in experiment [3] of 76.8%. Besides, the GTP binding signal, raw median fluorescence (lower = inhibition) (MCF (arbitrary fluorescence units)) in experiment [5] stood at 242.
As for `C(=N\Nc1nn2cnnc2c2ccccc12)/c1ccco1`, the result in experiment [1], in experiment [4] and in experiment [6] was inactive. Further, in experiment [2], the fluorescence, percent of control (lower = inhibition) worked out at 31.6%. Also, the GTP binding, percent of control in experiment [3] was determined as 64.2%. Also, the GTP binding signal, raw median fluorescence (lower = inhibition) (MCF (arbitrary fluorescence units)) in experiment [5] amounted to 142.
On to `CCOC(=O)c1c2c3c(c(Cl)ccc3[nH]c1=O)C(=O)c1ccccc1-2`, for which the outcome in experiment [1], in experiment [4] and in experiment [6] was inactive. Besides, the fluorescence, percent of control (lower = inhibition) in experiment [2] is 19.1%. Besides, the GTP binding, percent of control in experiment [3] was 46.2%. In addition, in experiment [5], the GTP binding signal, raw median fluorescence (lower = inhibition) (MCF (arbitrary fluorescence units)) was determined as 103.
For the compound `O=S1(=O)N=C(N(CCO)/N=C/c2ccncc2)c2ccccc21`, the outcome in experiment [1], in experiment [4] and in experiment [6] was inactive. Further, the fluorescence, percent of control (lower = inhibition) in experiment [2] is 24.1%. Further, the GTP binding, percent of control in experiment [3] worked out at 52.3%. In experiment [5], this compound showed a GTP binding signal, raw median fluorescence (lower = inhibition) (MCF (arbitrary fluorescence units)) of 114.
As to `CC(C)C(=O)N1CCN(c2ccccc2NC(=O)c2cccc(Cl)c2)CC1`, the result in experiment [1], in experiment [4] and in experiment [6] was inactive. For the same compound, the fluorescence, percent of control (lower = inhibition) in experiment [2] turned out to be 34.8%. In experiment [3], this compound returned a GTP binding, percent of control of 82.2%. In experiment [5], the GTP binding signal, raw median fluorescence (lower = inhibition) (MCF (arbitrary fluorescence units)) was 269.
Take `CSc1nc2nccc(-c3ccc(-c4ccccc4)cc3)n2n1`: the outcome in experiment [1], in experiment [4] and in experiment [6] was inactive. Further, in experiment [2], the fluorescence, percent of control (lower = inhibition) was determined as 79.7%. Besides, in experiment [3], the GTP binding, percent of control is 132%. This compound returned a GTP binding signal, raw median fluorescence (lower = inhibition) (MCF (arbitrary fluorescence units)) in experiment [5] of 138.
Turning to `O=c1nc2c(O)cccn2c2c1c(=O)[nH]c1ccccc12`, the result in experiment [1], in experiment [4] and in experiment [6] was inactive. The fluorescence, percent of control (lower = inhibition) in experiment [2] came to 33.4%. This compound returned a GTP binding, percent of control in experiment [3] of 44.6%. This compound also displayed a GTP binding signal, raw median fluorescence (lower = inhibition) (MCF (arbitrary fluorescence units)) in experiment [5] of 93.
With `O=S(=O)(Cc1ccccc1)N1CCc2ccccc21`, the compound was called inactive in experiment [1], in experiment [4] and in experiment [6]. Also, in experiment [2], the fluorescence, percent of control (lower = inhibition) amounted to 48.6%. In experiment [3], this compound displayed a GTP binding, percent of control of 63.7%. This compound also gave a GTP binding signal, raw median fluorescence (lower = inhibition) (MCF (arbitrary fluorescence units)) in experiment [5] of 202.
As to `O=[N+]([O-])c1ccc2c(c1)c(-c1ccccc1)nc1nncn12`, the compound was called inactive in experiment [1], in experiment [4] and in experiment [6]. Moreover, in experiment [2], the fluorescence, percent of control (lower = inhibition) is 31.3%. This compound returned a GTP binding, percent of control in experiment [3] of 72.1%. Also, in experiment [5], the GTP binding signal, raw median fluorescence (lower = inhibition) (MCF (arbitrary fluorescence units)) stood at 203.
With `CCOC(=O)Cn1nnnc1C(CC)N(Cc1cccs1)Cc1cc2cc(C)ccc2[nH]c1=O` (stereo unspecified), the compound was classed as inactive in experiment [1], in experiment [4] and in experiment [6]. Also, the fluorescence, percent of control (lower = inhibition) in experiment [2] worked out at 96.4%. For the same compound, the GTP binding, percent of control in experiment [3] is 186%. Also, the GTP binding signal, raw median fluorescence (lower = inhibition) (MCF (arbitrary fluorescence units)) in experiment [5] was 194.
Take `CC(=O)c1cc2c(cc1NC(=O)c1cccc(S(=O)(=O)N3CCN(C)CC3)c1)OCO2`: the result in experiment [1], in experiment [4] and in experiment [6] was inactive. Moreover, the fluorescence, percent of control (lower = inhibition) in experiment [2] was 40.9%. The same compound showed a GTP binding, percent of control in experiment [3] of 86.3%. Also, in experiment [5], the GTP binding signal, raw median fluorescence (lower = inhibition) (MCF (arbitrary fluorescence units)) worked out at 196.
As to `Cc1ccc(NCC(=O)c2ccccc2)cc1Cl`, the outcome in experiment [1], in experiment [4] and in experiment [6] was inactive. Moreover, the fluorescence, percent of control (lower = inhibition) in experiment [2] is 36.3%. The GTP binding, percent of control in experiment [3] stood at 80.6%. This compound registered a GTP binding signal, raw median fluorescence (lower = inhibition) (MCF (arbitrary fluorescence units)) in experiment [5] of 256.
Regarding `Cc1ccc(Cc2cnc(NC(=O)/C(C#N)=C/c3ccc(-c4ccc([N+](=O)[O-])cc4)o3)s2)cc1`, the compound was called inactive in experiment [1], in experiment [4] and in experiment [6]. In experiment [2], the fluorescence, percent of control (lower = inhibition) came to 28.5%. In addition, the GTP binding, percent of control in experiment [3] is 75.1%. Further, the GTP binding signal, raw median fluorescence (lower = inhibition) (MCF (arbitrary fluorescence units)) in experiment [5] is 223.
Turning to `CCCCCOC(=O)c1ccccc1C(=O)O`, the outcome in experiment [1], in experiment [4] and in experiment [6] was inactive. For the same compound, the fluorescence, percent of control (lower = inhibition) in experiment [2] was found to be 134%. Further, the GTP binding, percent of control in experiment [3] was found to be 220%. This compound registered a GTP binding signal, raw median fluorescence (lower = inhibition) (MCF (arbitrary fluorescence units)) in experiment [5] of 275.
With `CCOC(=O)C1(Cc2ccccc2)CCCN(CCO)C1` (stereo unspecified), the compound was called inactive in experiment [1], in experiment [4] and in experiment [6]. In experiment [2], the fluorescence, percent of control (lower = inhibition) was 37.6%. Besides, the GTP binding, percent of control in experiment [3] was found to be 80.3%. The GTP binding signal, raw median fluorescence (lower = inhibition) (MCF (arbitrary fluorescence units)) in experiment [5] turned out to be 246.
Regarding `CCOc1ccc(CCNc2ccc3nnc(-c4ccccc4)n3n2)cc1OCC`, the compound was classed as inactive in experiment [1], in experiment [4] and in experiment [6]. The fluorescence, percent of control (lower = inhibition) in experiment [2] was determined as 40.9%. Besides, in experiment [3], the GTP binding, percent of control was 54.2%. In experiment [5], this compound had a GTP binding signal, raw median fluorescence (lower = inhibition) (MCF (arbitrary fluorescence units)) of 141.
